# Source: PubChem BioAssay (The Scripps Research Institute Molecular Screening Center)
# ssDAF12 agonist: activates DAF-12 receptor from parasite S. stercoralis; HEK293 ssDAF-12/GRIP1 lit1-tk-luc reporter, luminescence; % of 3 µM dafachronic acid response; activation, % at 6.8 µM; hit rate 1% among 370,000; AID 652126;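 active means activation above the mean over all tested compounds plus 3 SD, cut at about 0.9% in these data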
# SMARCA2 act: increases SMARCA2 function in MMTV reporter cells; MG213 cells, MMTV-luciferase reporter, dexamethasone, overnight; activation, % at 9.1 µM; hit rate 1% among 370,000; AID 652017; in the data active means activation above about 7.8%
# hcDAF12 agonist: activates DAF-12 receptor from parasite H. contortus. activation, % at 6.8 µM. hit rate 1.4% among 370,000. HEK293 hcDAF-12 lit1-tk-luc reporter, luminescence; 0% DMSO, 100% Δ7-dafachronic acid;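 active means activation above the mean of all tested compounds plus 3 SD, cut at about 5.5% in these data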
# DAX1 StAR inh: DAX1 (NR0B1) inhibition, primary screen; HEK293T StAR-luciferase reporter, SF-1/DAX-1 repression relief; inhibition, % at 6.8 µM; hit rate 1.1% among 370,000;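 active means inhibition above the mean over all tested compounds plus 3 SD, cut at about 3.6% in these data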;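 further: higher inhibition means more luminescence from relief of DAX-1 repression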
# hgDAF12 agonist: agonists of H. glycines DAF-12 nuclear receptor; HEK293 GAL4-hgDAF12 UAS-luciferase reporter, agonist luminescence; normalized to butyrate control; activation, % at 6.8 µM; hit rate 1.8% among 370,000;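 active means activation above a cutoff set at the mean of all screened compounds plus 3 SD, cut at about 10% in these data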
# DAX1 inh confirm: NR0B1 (human) inhibition, confirmation. shares compounds with DAX1 StAR inh. HEK293T StAR-promoter luciferase reporter, SF-1/DAX-1 repression. inhibition, % at 6.8 µM. hit rate 87% among 2,400;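 active means inhibition above the average of every tested compound plus 3 SD, cut at about 3.8% in these data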;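 further: active compounds raise luminescence by relieving repression of the StAR reporter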
# Target sequence (P51843 whole entry, looked up): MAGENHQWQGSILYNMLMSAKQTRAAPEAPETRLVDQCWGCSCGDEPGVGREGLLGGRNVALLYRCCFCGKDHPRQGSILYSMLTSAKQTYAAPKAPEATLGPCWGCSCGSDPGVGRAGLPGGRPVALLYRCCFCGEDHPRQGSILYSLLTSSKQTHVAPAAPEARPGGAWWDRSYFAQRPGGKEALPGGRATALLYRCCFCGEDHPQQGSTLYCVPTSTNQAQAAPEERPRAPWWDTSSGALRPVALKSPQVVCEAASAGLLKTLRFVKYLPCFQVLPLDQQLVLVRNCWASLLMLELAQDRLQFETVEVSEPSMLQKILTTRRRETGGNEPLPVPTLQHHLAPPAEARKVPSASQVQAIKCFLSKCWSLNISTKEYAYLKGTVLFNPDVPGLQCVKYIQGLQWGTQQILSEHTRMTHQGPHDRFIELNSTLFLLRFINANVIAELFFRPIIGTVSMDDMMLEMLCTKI
# SF1 AF2mut Luc: nonselective inhibitor or artifact in SF-1 mutant DAX1 counter-screen; AID 652136; shares compounds with DAX1 StAR inh; inhibition, % at 6.8 µM; hit rate 78% among 2,400; HEK293 StAR-luciferase, SF-1 AF2 mutant, luminescence;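 active means inhibition above the mean of all tested compounds plus 3 SD, cut at about 3% in these data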
# Numbers stand for hits; - = inactive; . = no result given. Shown are actives, neighbours in structure and some others; about 4.2% of the full set was active somewhere.
SMILES,ssDAF12 agonist,SMARCA2 act,hcDAF12 agonist,DAX1 StAR inh,hgDAF12 agonist,DAX1 inh confirm,SF1 AF2mut Luc
O=C(NCCc1ccccc1)C1=COCCO1,-,-,-,7.8,-,8.7,6.5
Cc1ccc2nc(N)nnc2c1,-,-,-,-,-,.,.
CN(N=O)c1ccc(C=C2C=Cc3ccccc32)cc1,1.0,-,7.4,6.3,10.8,11.8,6.8
O=C(CN1CCN(c2ccccc2)CC1)Nc1ccccc1C(=O)NCCc1ccccc1,-,-,5.8,4.7,-,6.7,4.8
CN[C@H]1C[C@H]2c3[nH]c4cccc(-c5cccc(C)c5)c4c3CCN2C(=O)[C@H]1[C@H](C)O,-,-,-,-,-,.,.
C[C@H](CO)N1C[C@H](C)[C@@H](CN(C)C(=O)Cc2ccccc2)OCc2cn(nn2)CCCC1=O,-,-,-,-,-,.,.
CC(=O)N(C)c1ccc(N=Nc2ccc3ncccc3c2)cc1,-,-,5.7,5.5,12,10,3.7
Cn1cccc1C(=O)N1CCN(S(=O)(=O)c2ccccc2F)CC1,-,-,-,-,-,.,.
CN(Cc1ccccc1)S(=O)(=O)c1cccc(C(=O)OCc2ccccc2Cl)c1,-,-,-,-,-,.,.
CCOC(=O)c1c(C)[nH]c(C(=O)COC(=O)C2CC2)c1C,-,-,-,5.2,-,-,-
CC(C)[C@H](NC(=O)OC(C)(C)C)c1cc(C(=O)N2CCOCC2)c(N)s1,-,-,-,6.0,-,-,-
O=c1[nH]c(Cc2ccccc2)nc2c1oc1ccccc12,-,-,-,-,-,.,.
CC12CCC(=O)N1C(C(=O)NNC(=O)c1ccc(Br)cc1)CS2 (stereo unspecified),-,-,-,5.5,-,-,-
O=C(NCCS(=O)(=O)NCCc1ccccc1)c1ccccc1,-,-,-,4.7,-,-,-
O=C(NNC(=S)Nc1ccccc1Cl)c1ccccc1Br,-,-,-,15.2,11.3,11.5,6.1
Cc1ccc(S(=O)(=O)/C(C#N)=C/c2c[nH]c3ccccc23)cc1,-,-,-,-,-,.,.
CCN(N=O)c1ccc(C=C2C=Cc3ccccc32)cc1,-,-,5.8,6.6,19.1,9.3,5.7
O=S1(=O)C=C(Sc2ccc(Cl)cc2)c2ccccc2C1Cc1ccc(F)cc1 (stereo unspecified),-,-,-,-,-,.,.
COc1ccc(-c2csc(N3C(=N)SCC3=O)n2)cc1,-,-,6.4,6.9,13.1,16.3,7.4
CC(C)CN1C(=O)[C@]2(CC(=O)N(C)C2c2ccccc2)c2cc(-n3cc(CCCC#N)nn3)ccc21 (stereo partly specified),-,-,-,-,-,.,.
Clc1ccc(-c2csc(Nc3cccnc3)n2)cc1,-,-,-,-,-,.,.
Cc1ccc(Cc2cnc(NC(=O)c3ccco3)s2)cc1,-,-,5.9,6.6,13,16,5.2
O=C(OCC#CCSc1nnc(-c2cccc3ccccc23)o1)c1cccc(C(F)(F)F)c1,-,.,-,.,-,.,.
CCOC(=O)CC[C@@]1(C(=O)OCC)C[C@@H](CC(=O)NCc2ccc(C)o2)C(=O)N2CCCC=C21,-,-,-,-,-,.,.
Cc1ccc(C(=O)NC2CCc3ccccc3C2=O)cc1 (stereo unspecified),-,-,-,5.5,13.2,4.6,3.3
SMILES,ssDAF12 agonist,SMARCA2 act,hcDAF12 agonist,DAX1 StAR inh,hgDAF12 agonist,DAX1 inh confirm,SF1 AF2mut Luc
CCN(CC)S(=O)(=O)c1ccc(NC(=O)CCN2C(=O)C3CC=CCC3C2=O)cc1 (stereo unspecified),-,-,-,5.2,-,-,-
C[C@@H]1CCCCO[C@H](CN(C)C(=O)Nc2ccc3c(c2)OCO3)[C@H](C)CN([C@@H](C)CO)C(=O)c2cc(NS(=O)(=O)c3ccc(Cl)cc3)ccc2O1,-,-,-,-,-,.,.
CCC[C@H]1[C@@H](N)CC[C@@]23CCCN2C(=O)CCC[C@@H]13,-,.,-,.,-,.,.
CCOC(=O)CNC(=O)c1cc(OC)cc(OC)c1,-,-,-,-,-,.,.
O=C(CNC(=O)OCc1ccccc1)NCC(=O)NC(Cc1c[nH]c2ccccc12)C(=O)O (stereo unspecified),-,-,-,-,-,.,.
COc1ccc(-c2cnc3c(NC=O)cc(-c4ccccc4OC)cn23)cc1OC,-,-,-,11,-,30,-
